Source: PubChem
A selection: hits, their analogues and other compounds. The true share with any hit is near 1.5%.
TLR4-MyD88 BLA – TLR4-MyD88 interaction inhibition in cells | O00206+Q99836 | HeLa CL3-4 TLR4/MyD88 BLA complementation, FRET ratio | inhibition, % at 8.4 µM | AID 861 | 200,000 tested, 0.18% active; in the data active means inhibition above about 25%;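 further: 0% = vehicle and 100% = reference inhibitor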
Target sequence (O00206 whole entry, looked up): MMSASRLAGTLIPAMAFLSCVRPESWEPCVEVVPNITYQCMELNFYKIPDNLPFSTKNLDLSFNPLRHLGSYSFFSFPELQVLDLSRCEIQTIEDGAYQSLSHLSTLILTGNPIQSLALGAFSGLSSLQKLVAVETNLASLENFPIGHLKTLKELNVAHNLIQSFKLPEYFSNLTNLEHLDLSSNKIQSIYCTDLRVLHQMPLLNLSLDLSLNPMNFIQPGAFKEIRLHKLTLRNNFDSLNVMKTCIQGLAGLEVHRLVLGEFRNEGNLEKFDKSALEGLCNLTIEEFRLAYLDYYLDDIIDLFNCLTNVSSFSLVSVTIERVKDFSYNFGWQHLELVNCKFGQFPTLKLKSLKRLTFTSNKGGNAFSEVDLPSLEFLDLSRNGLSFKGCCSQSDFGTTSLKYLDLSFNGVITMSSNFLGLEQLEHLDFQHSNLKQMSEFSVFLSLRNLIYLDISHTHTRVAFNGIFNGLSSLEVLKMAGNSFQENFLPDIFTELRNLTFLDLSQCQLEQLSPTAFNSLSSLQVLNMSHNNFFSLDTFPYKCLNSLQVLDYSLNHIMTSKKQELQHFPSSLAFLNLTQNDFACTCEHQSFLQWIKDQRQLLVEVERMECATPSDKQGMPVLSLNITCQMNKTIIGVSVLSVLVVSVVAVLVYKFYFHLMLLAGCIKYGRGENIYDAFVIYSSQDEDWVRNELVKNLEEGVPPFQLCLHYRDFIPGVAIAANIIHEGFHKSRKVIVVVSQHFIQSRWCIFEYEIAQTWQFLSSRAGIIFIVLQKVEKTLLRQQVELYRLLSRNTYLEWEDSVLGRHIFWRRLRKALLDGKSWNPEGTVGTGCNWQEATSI
Target sequence (Q99836 whole entry, looked up): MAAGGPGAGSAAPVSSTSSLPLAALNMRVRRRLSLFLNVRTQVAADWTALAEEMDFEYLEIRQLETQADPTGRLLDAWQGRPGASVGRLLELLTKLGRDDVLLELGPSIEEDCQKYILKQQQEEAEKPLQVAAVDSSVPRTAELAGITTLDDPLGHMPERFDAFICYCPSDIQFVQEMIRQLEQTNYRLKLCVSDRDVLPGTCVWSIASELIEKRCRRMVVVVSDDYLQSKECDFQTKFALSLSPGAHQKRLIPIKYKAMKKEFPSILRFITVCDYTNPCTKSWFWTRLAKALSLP
TLR9-MyD88 inh – TLR9-MyD88 interaction inhibition; AID 504734; 340,000 tested, 0.21% active; Q9NR96+Q99836; CHO BLA complementation TLR9-MyD88, CCF4 FRET ratio; inhibition, % at 4.98 µM;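 active means inhibition above the mean over all tested compounds plus 3 SD, cut at about 21% in these data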;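 further: 0% = DMSO only wells and 100% = clavulanate BLA inhibitor control wells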
NOD2 RIPK2 PPI – NOD2-RIPK2 protein interaction inhibition; O43353; CHO BLA complementation NOD2-RIPK2, CCF4 ratio; inhibition, % at 4.98 µM; 360,000 tested, 0.38% active; in the data active means inhibition above about 21%;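 further: 0% = vehicle only and 100% = reference blocker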
Myeloid diff 2 – promotes myeloid progenitor differentiation; ER-HoxA9 myeloid progenitors, lysozyme-GFP differentiation, flow cytometry; calls only at 10 µM; 360,000 tested, 1% active; AID 624256;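 active means normalized GFP-positive differentiation at or above the plate's own cutoff, the solvent-only control mean plus 3 SD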;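 further: cells exposed to compound for four days before flow analysis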
TLR9-MyD88 conf – TLR9-MyD88 interaction inhibition, confirmation | inhibition, % at 4.98 µM | 680 tested, 51% active | CHO TLR9/MyD88 BLA complementation, CCF4 FRET ratio | shares compounds with TLR9-MyD88 inh | AID 540250;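 active means mean inhibition across three repeats above about 21% taken from the earlier screen, limit read from the data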;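 further: blue over green emission ratio reports constitutive TLR9 MyD88 association via BLA complementation; 0% = DMSO vehicle wells and 100% = clavulanate BLA inhibitor wells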
BLA nonselective – counter-screen for TLR9-MyD88 inhibitors: non-selective beta-lactamase inhibitors; shares compounds with TLR9-MyD88 inh; CHO-BLA cells, CCF4 FRET ratio, BLA reporter; AID 540251; 680 tested, 7% active; inhibition, % at 4.98 µM;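 active means mean inhibition above a 50% cutoff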;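 further: counterscreen of TLR9-MyD88 hits on CMV-driven BLA in CHO-K1 cells; 0% = DMSO alone and 100% = clavulanate blocking BLA; higher means less blue over green ratio so more BLA blockade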
TLR9 CHO tox – counter-screen for TLR9-MyD88 inhibitors: cytotoxicity in CHO cells; shares compounds with TLR9-MyD88 inh; luminescence; inhibition, % at 4.98 µM; 680 tested, 39% active; AID 588336; in the data active means inhibition above about 11%
* = called active by the depositor.

For CC1(C(=O)NCc2ccccc2)CSCC(=O)N1C1CC1 (stereo not given) the results were NOD2 RIPK2 PPI -16 and Myeloid diff 2 inactive.
`COCCN1C(=O)N(c2cccc(OC)c2)C(=O)C1CC(=O)Nc1cccc(F)c1` (stereo not given) gave TLR9-MyD88 inh -6, NOD2 RIPK2 PPI 4 and Myeloid diff 2 inactive.
For O=Nc1c(O)n(Cc2ccc(Cl)cc2Cl)c2ccccc12 the results were TLR4-MyD88 BLA 0, TLR9-MyD88 inh 33*, NOD2 RIPK2 PPI 16, Myeloid diff 2 inactive, TLR9-MyD88 conf 23*, BLA nonselective 20 and TLR9 CHO tox 2.
NC(=O)c1ccsc1NC(=O)CSc1nncs1 was read as TLR9-MyD88 inh -1, NOD2 RIPK2 PPI 8 and Myeloid diff 2 inactive.
For O=C1NC[C@H](CCCCN2C[C@H](Cc3ccccc3)N(CCC3CCCCC3)C(=O)C2=O)N(Cc2ccccc2)C1=O the results were NOD2 RIPK2 PPI -1 and Myeloid diff 2 inactive.
For Cc1onc(-c2c(Cl)cccc2Cl)c1NC(=O)NNc1c(Cl)cncc1Cl the results were TLR9-MyD88 inh 0, NOD2 RIPK2 PPI 5 and Myeloid diff 2 inactive.
`CCOC(=O)COc1ccc2ccccc2c1/C=C/[N+](=O)[O-]` gave TLR4-MyD88 BLA 0, TLR9-MyD88 inh 24*, NOD2 RIPK2 PPI -1, Myeloid diff 2 inactive, TLR9-MyD88 conf 34*, BLA nonselective -3 and TLR9 CHO tox 90*.
For COc1ccc(NC(=O)c2sc3nc(-c4cccnc4)ccc3c2N)cc1 the results were TLR9-MyD88 inh 34*, NOD2 RIPK2 PPI 12, Myeloid diff 2 inactive, TLR9-MyD88 conf 8, BLA nonselective 5 and TLR9 CHO tox 8.
[O-][n+]1onc2c1CCc1c-2nn(-c2ccccc2Cl)[n+]1[O-] was read as TLR4-MyD88 BLA 7, TLR9-MyD88 inh -5 and NOD2 RIPK2 PPI 0.
For CCc1ccc(/C=C2\Oc3c(ccc(O)c3CN3CCN(C)CC3)C2=O)cc1 the results were TLR9-MyD88 inh 0, NOD2 RIPK2 PPI 15 and Myeloid diff 2 inactive.
Screening CC1=C(C(=O)N(C(C)C)C(C)C)CC(CC(=O)NCc2cccc3ccccc23)C(=O)N1CCC1=CCCCC1 (stereo not given) returned NOD2 RIPK2 PPI -1 and Myeloid diff 2 inactive.
For CN(C)CC1CC/C(=C\c2ccc(O)cc2)C1=O (stereo not given) the results were TLR9-MyD88 inh 28*, NOD2 RIPK2 PPI 65*, Myeloid diff 2 inconclusive, TLR9-MyD88 conf 24*, BLA nonselective 2 and TLR9 CHO tox 97*.
`CCCC(=O)N1CCC1(C)C(=O)Nc1cccc(F)c1` (stereo not given) gave NOD2 RIPK2 PPI -1 and Myeloid diff 2 inactive.
For CN(C)c1ccc(/C=C(\Cl)c2nc3ccccc3s2)cc1 the results were TLR4-MyD88 BLA 18, TLR9-MyD88 inh 25*, NOD2 RIPK2 PPI 17, Myeloid diff 2 inactive, TLR9-MyD88 conf 16, BLA nonselective 23 and TLR9 CHO tox 10.
For Cc1ccc(S(=O)(=O)c2ccc(C)cc2)cc1 the results were TLR4-MyD88 BLA -2, TLR9-MyD88 inh 2, NOD2 RIPK2 PPI 4 and Myeloid diff 2 inactive.
For CC(C)NC(=S)N/N=C/c1cc(Br)ccc1O the results were TLR4-MyD88 BLA 19, TLR9-MyD88 inh 21*, NOD2 RIPK2 PPI 15, Myeloid diff 2 inactive, TLR9-MyD88 conf 16, BLA nonselective 9 and TLR9 CHO tox 4.
O=S(=O)(Nc1cccc2ncccc12)c1cccs1 was read as TLR4-MyD88 BLA 5, TLR9-MyD88 inh 29*, NOD2 RIPK2 PPI 52*, Myeloid diff 2 inconclusive, TLR9-MyD88 conf 26*, BLA nonselective 12 and TLR9 CHO tox 103*.
Screening CC(=O)/C(N=Nc1ccc(C(=O)O)cc1[N+](=O)[O-])=C(\C)O returned TLR9-MyD88 inh 0, NOD2 RIPK2 PPI -15 and Myeloid diff 2 inactive.
CCC(C(=O)NC(C)(C)C)n1c(-c2ccc3c(c2)OCO3)nc2ccccc21 (stereo not given) was read as NOD2 RIPK2 PPI -3 and Myeloid diff 2 inactive.
For O=C(COC(=O)COc1ccccc1)Nc1ncc([N+](=O)[O-])s1 the results were TLR9-MyD88 inh -2, NOD2 RIPK2 PPI 0 and Myeloid diff 2 inactive.
O=C(NC(=S)Nc1ccc(N2CCOCC2)c(Cl)c1)C(c1ccccc1)c1ccccc1 was read as TLR4-MyD88 BLA -8, TLR9-MyD88 inh -1, NOD2 RIPK2 PPI 1 and Myeloid diff 2 inactive.
For COc1ccc(Cn2c(O)c(/C=N/NC(=O)c3cccnc3)c3ccccc3c2=O)cc1 the results were TLR4-MyD88 BLA 2, TLR9-MyD88 inh 26*, NOD2 RIPK2 PPI 17, Myeloid diff 2 inactive, TLR9-MyD88 conf 12, BLA nonselective 11 and TLR9 CHO tox 9.
`CC(C)(C)C(=O)c1c(N)[nH]c(C(=O)c2ccccc2)c1-c1c(F)cccc1F` gave NOD2 RIPK2 PPI -7 and Myeloid diff 2 inactive.
`Cc1ccc(NC(=O)/C(CN(C)C)=N\O)cc1` gave TLR4-MyD88 BLA 17, TLR9-MyD88 inh 24*, NOD2 RIPK2 PPI 13, Myeloid diff 2 inactive, TLR9-MyD88 conf 6, BLA nonselective 8 and TLR9 CHO tox 0.
For O=C(CSc1nncs1)Nc1nccs1 the results were TLR9-MyD88 inh 26*, NOD2 RIPK2 PPI 0, Myeloid diff 2 inactive, TLR9-MyD88 conf 0, BLA nonselective -2 and TLR9 CHO tox -1.
`O=C(Nc1ccc(F)cc1)C(c1cc2ccccc2o1)N1CCN(C(=O)c2ccco2)CC1` (stereo not given) gave NOD2 RIPK2 PPI 4 and Myeloid diff 2 inactive.
For C[C@@H]1CN([C@@H](C)CO)C(=O)c2cc(Br)cnc2O[C@H]1CN(C)Cc1ccccc1C(=O)O the results were TLR9-MyD88 inh 13, NOD2 RIPK2 PPI -9 and Myeloid diff 2 inactive.
Cc1ccc(N/C(N)=N/c2nc(C)cc(C)n2)cc1 was read as TLR4-MyD88 BLA -8, TLR9-MyD88 inh 8, NOD2 RIPK2 PPI -3 and Myeloid diff 2 inactive.
